Outcome and AC50 data for four compounds are collected here from PubChem BioAssay (EPA / NIEHS).

By AC50 is commonly meant the concentration giving half of the maximal activity seen.

Records with an inconclusive call do not appear. The source made the active and inactive calls. How the source made its calls, unless noted: active means hit-call score of the fitted dose curve at least 0.9, where 1 is the maximum; inactive means score below 0.9.

Experiment [1] addresses Hepatocyte nuclear factor 3-beta (Homo sapiens) (UniProt Q9Y261). As to the kind of experiment: ATG_FoxA2_CIS: Attagene CIS-FACTORIAL HepG2 Assay for human Forkhead box A2 (FOXA2) (AID 2282942). Particulars: HepG2 cis-reporter transcription factor activity, 24 h; actives raise or lower the signal. The essentials: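 Endogenous transcription factor activity was read in HepG2 cells carrying transiently transfected cis-promoter reporter units. After 24 h dosing, reporter mRNA was quantified by RT-PCR and capillary electrophoresis, and values fitted bidirectionally versus DMSO.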

Experiment [2] has as its target Heat shock factor protein 1 (Homo sapiens) (UniProt Q00613). The experiment in a line: ATG_HSE_CIS: Attagene CIS-FACTORIAL HepG2 Assay for human Heat Shock Transcription Factor 1 (HSE) (AID 2282953). The following applies: HepG2 HSE cis-reporter, Attagene RNA transcription; actives raise or lower the signal. The essentials:
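Using HepG2 with transfected cis-driven reporter constructs, compound effects on endogenous factor activity are scored as reporter mRNA change at 24 h. Detection: RT-PCR, HpaI digestion, capillary electrophoresis; bidirectional fitting to DMSO.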

Experiment [3] can be described thus: ATG_RORE_CIS: Attagene CIS-FACTORIAL HepG2 Assay for human RAR-related Orphan Receptor Element (RORE) (AID 2282959). Particulars: HepG2 Attagene cis-factorial RORE reporter, mRNA; actives raise or lower the signal. The essentials: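 Cells were HepG2 carrying transfected cis-regulated reporter constructs, dosed for 24 hours. Total RNA was reverse-transcribed and reporter cDNA amplified, fluorescently labeled and sized by capillary electrophoresis. Activity was fitted bidirectionally relative to DMSO.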

The nature of experiment [4]: ATG_Sox_CIS: Attagene CIS-FACTORIAL HepG2 Assay for human SRY-box transcription factor (SOX) (AID 2282960). Particulars: HepG2 Attagene cis-factorial SOX reporter, mRNA; actives raise or lower the signal. The procedure, abridged:
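Transient MRTU transfection of HepG2; 24 h compound incubation; TriZol RNA, oligo(dT) RT, PCR, 6-FAM primer extension, HpaI cut, CE. Bidirectional fit, DMSO = baseline.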

Experiment [5] has as its target Transcription factor Sp1 (Homo sapiens) (UniProt P08047). As to the kind of experiment: ATG_Sp1_CIS: Attagene CIS-FACTORIAL HepG2 Assay for human Specificity Protein 1 (Sp1) (AID 2282961). The following applies: HepG2 Sp1 cis-reporter transcription, actives raise or lower the signal. The essentials: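 Endogenous Sp1 activity was gauged in human liver HepG2 cells bearing transfected reporter units under a cis-regulating promoter. After 24 h dosing, reporter mRNA was quantified by RT-PCR with capillary electrophoresis, and activity fitted bidirectionally versus DMSO.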

Experiment [6] can be described thus: ATG_SREBP_CIS: Attagene CIS-FACTORIAL HepG2 Assay for human Sterol Regulatory Element Binding (SREBP) (AID 2282962). Particulars: HepG2 Attagene cis-factorial SREBP reporter, mRNA; actives raise or lower the signal. The procedure, abridged:
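HepG2 cells transiently transfected with multiplexed cis-promoter reporter units sensing endogenous transcription factors; reporter mRNA measured 24 h after dosing by RT-PCR, 6-FAM labeling, HpaI digestion and capillary electrophoresis. Bidirectional fit versus DMSO.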

Experiment [7] deals with Signal transducer and activator of transcription 3 (Homo sapiens) (UniProt P40763). As to the kind of experiment: ATG_STAT3_CIS: Attagene CIS-FACTORIAL HepG2 Assay for human Signal Transducer and Activator of Transcription 3 (STAT3) (AID 2282963). Particulars: HepG2, Attagene cis-factorial STAT3 reporter transcription; actives raise or lower the signal. The procedure, abridged:
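HepG2 cells transiently transfected with multiple cis-element-driven reporter units report endogenous transcription factor activity. After 24 h compound exposure, reporter mRNA is measured by RT-PCR, 6-FAM labelling, HpaI digestion and capillary electrophoresis. Fitted bidirectionally versus DMSO.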

The nature of experiment [8]: ATG_TA_CIS: Attagene CIS-FACTORIAL HepG2 Assay for human TA Basal Promoter (AID 2282964). The following applies: HepG2 Attagene CIS-factorial TA basal promoter reporter; actives raise or lower the signal. The procedure, abridged:
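Transient MRTU transfection of HepG2 preceded 24 h compound exposure. Reporter mRNA levels were then read by RT-PCR with capillary electrophoresis, and this background-control endpoint was fitted bidirectionally to DMSO.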

Experiment [9] in a line: ATG_TCF_b_cat_CIS: Attagene CIS-FACTORIAL HepG2 Assay for human T-Cell-Factor with beta-catenin (TCF/b-cat) (AID 2282965). Particulars: HepG2 TCF/beta-catenin cis-reporter transcription, actives raise or lower the signal. The procedure, abridged:
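HepG2 cells transiently transfected with cis-promoter-driven multiplexed reporter units; reporter mRNA measured 24 h after dosing by RT-PCR, FAM labelling, HpaI digestion and capillary electrophoresis. Bidirectional fitting relative to DMSO baseline.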

The nature of experiment [10]: ATG_TAL_CIS: Attagene CIS-FACTORIAL HepG2 Assay for human TAL Basal Promoter (AID 2282966).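 Further: background control endpoint measuring basal TAL promoter reporter mRNA not a specific factor.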 Particulars: HepG2 Attagene cis-factorial TAL promoter reporter; actives raise or lower the signal. The procedure, abridged: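 In this cell-based multiplex, HepG2 liver cells bearing cis-promoter reporter constructs are dosed for 24 hours. Total RNA is reverse-transcribed and amplified, labelled fragments are sized by capillary electrophoresis, and signal changes are fitted bidirectionally versus DMSO.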

The nature of experiment [11]: ATG_VDRE_CIS: Attagene CIS-FACTORIAL HepG2 Assay for human Vitamin D Receptor Element (VDRE) (AID 2282968). Particulars: HepG2 VDRE cis-reporter transcription, actives raise or lower the signal. The essentials:
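Transiently transfected HepG2 cells carrying cis-regulated reporter transcription units were exposed for 24 h. Reporter mRNA was measured by RT-PCR with fluorescent labelling and capillary electrophoresis, and fitted in both directions against DMSO.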

For experiment [12], the target named is Transcriptional activator Myb (Homo sapiens) (UniProt P10242). As to the kind of experiment: ATG_Myb_CIS: Attagene CIS-FACTORIAL HepG2 Assay for human Myeloblastosis (Myb) Proto-Oncogene Transcription Factor (AID 2282986). Particulars: HepG2 Attagene CIS-FACTORIAL Myb reporter transcription; actives raise or lower the signal. The essentials: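 Steps: transfect HepG2 with cis-regulated reporter units; dose with chemical for 24 h; isolate RNA, reverse-transcribe, PCR-amplify and FAM-label reporter sequences; digest with HpaI; resolve by capillary electrophoresis. Activity fitted in both directions relative to DMSO.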

Experiment [13] has as its target Nuclear respiratory factor 1 (Homo sapiens) (UniProt Q16656). As to the kind of experiment: ATG_NRF1_CIS: Attagene CIS-FACTORIAL HepG2 Assay for human Nuclear Respiratory Factor 1 (NRF1) Orphan Gene (AID 2282987). The following applies: HepG2 NRF1 cis-element reporter, Attagene multiplex; actives raise or lower the signal. The essentials:
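Fluorescence intensity of labelled reporter cDNA fragments, resolved by capillary electrophoresis, served as readout for NRF1 cis-element activity. Transiently transfected HepG2 cells were dosed for 24 hours; activity in either direction was fitted against DMSO negative control.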

Experiment [14] can be described thus: ATG_NFI_CIS: Attagene CIS-FACTORIAL HepG2 Assay for human Nuclear Factor I (NFI) (AID 2282989). Particulars: HepG2 cis-regulatory reporter, NFI response element transcription; actives raise or lower the signal. The essentials:
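Reporter transcription driven by endogenous transcription factors in HepG2 cells; 24 h treatment. Quantitation by labelled RT-PCR fragments on capillary electrophoresis, gain- or loss-of-signal relative to DMSO.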

For experiment [15], the target named is Myc proto-oncogene protein (Homo sapiens) (UniProt P01106). The experiment in a line: ATG_Myc_CIS: Attagene CIS-FACTORIAL HepG2 Assay for human Myelocytomatosis (Myc) Proto-Oncogene Transcription Factor (AID 2282990). The following applies: HepG2, Attagene cis-reporter transcription factor activity; actives raise or lower the signal. The procedure, abridged: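 Transiently transfected HepG2 cells bearing cis-promoter reporter units for endogenous transcription factors; 24 h exposure. Reporter mRNA measured by RT-PCR, 6-FAM primer extension, HpaI cut and capillary electrophoresis; bidirectional fit relative to DMSO.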

The nature of experiment [16]: ATG_NRF2_ARE_CIS: Attagene CIS-FACTORIAL HepG2 Assay for human Nuclear Factor Erythroid 2 Related Factor 2 (NFR2) response to Antioxidant Response Elements (ARE) (AID 2282992).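 On AC50: reporter mRNA level measured by RT-PCR and capillary electrophoresis fluorescence.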 The following applies: HepG2 Attagene ARE/NRF2 reporter, transcription factor activity; actives raise or lower the signal. The essentials:
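HepG2 cells transiently transfected with multiplexed cis-element reporter constructs, 24 h after chemical dosing; reporter mRNA quantified by RT-PCR, fluorescent primer extension, HpaI digestion and capillary electrophoresis. Bidirectional fit relative to DMSO.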

Experiment [17] is described as follows: ATG_Oct_MLP_CIS: Attagene CIS-FACTORIAL HepG2 Assay for human Octamer-Binding Transcription Factor (Oct) (AID 2282993). The following applies: HepG2 Attagene cis-factorial Oct reporter, mRNA; actives raise or lower the signal. The essentials:
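Transfected HepG2 cells, 24 h treatment. Reporter mRNA quantified by RT-PCR–capillary electrophoresis; bidirectional fitting against DMSO.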

Experiment [18] deals with Cellular tumor antigen p53 (Homo sapiens) (UniProt P04637). The experiment in a line: ATG_p53_CIS: Attagene CIS-FACTORIAL HepG2 Assay for human p53 Transcription Factor (AID 2282994). The following applies: HepG2 p53 cis-element reporter, Attagene mRNA; actives raise or lower the signal. The procedure, abridged: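 HepG2 cells transiently transfected with cis-regulated multiple reporter transcription units, dosed 24 h. Reporter mRNA measured by RT-PCR, 6-FAM primer extension, HpaI digestion and capillary electrophoresis; bidirectional fit relative to DMSO.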

Experiment [19] has as its target Nuclear receptor subfamily 1 group I member 2 (Homo sapiens) (UniProt O75469). The experiment in a line: ATG_PXR_TRANS: Attagene TRANS-FACTORIAL HepG2 Assay for human Pregnane X Receptor (PXR) (AID 2283008; active means hit-call score of the fitted dose curve at least 0.9, where 1 is the maximum). The essentials:
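HepG2 cells transiently transfected with GAL4-UAS reporter units and PXR-Gal4 chimera, exposed 24 h. Reporter mRNA quantified by RT-PCR, fluorescent labelling, HpaI digestion and capillary electrophoresis; gain of signal vs DMSO.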

Experiment [20] is described as follows: ATG_XTT_Cytotoxicity: Cytotoxicity Assessment in the Attagene TRANS-FACTORIAL HepG2 Assay (AID 2283584; active means hit-call score of the fitted dose curve at least 0.9, where 1 is the maximum;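 on AC50: cells exposed to compound for 24 h before reading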). The procedure, abridged: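 XTT readout of cell number in transfected HepG2 cells, 24 h post-dosing; DMSO serves as negative control and baseline, with activity taken as loss of viability signal.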

Chain of Myc proto-oncogene protein (Homo sapiens) (P01106 whole entry, looked up): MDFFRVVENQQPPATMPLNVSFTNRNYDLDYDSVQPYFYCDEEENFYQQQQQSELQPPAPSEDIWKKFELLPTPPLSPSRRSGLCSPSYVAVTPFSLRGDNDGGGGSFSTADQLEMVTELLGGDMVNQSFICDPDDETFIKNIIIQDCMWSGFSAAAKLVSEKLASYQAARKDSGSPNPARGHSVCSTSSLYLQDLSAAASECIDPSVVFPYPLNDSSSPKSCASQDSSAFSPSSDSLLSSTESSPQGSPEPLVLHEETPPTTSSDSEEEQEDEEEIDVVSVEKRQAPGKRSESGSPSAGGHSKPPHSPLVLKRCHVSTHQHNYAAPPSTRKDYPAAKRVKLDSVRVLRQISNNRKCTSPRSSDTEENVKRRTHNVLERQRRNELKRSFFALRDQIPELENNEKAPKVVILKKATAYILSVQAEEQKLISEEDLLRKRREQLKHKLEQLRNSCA
Chain of Cellular tumor antigen p53 (Homo sapiens) (P04637 whole entry, looked up): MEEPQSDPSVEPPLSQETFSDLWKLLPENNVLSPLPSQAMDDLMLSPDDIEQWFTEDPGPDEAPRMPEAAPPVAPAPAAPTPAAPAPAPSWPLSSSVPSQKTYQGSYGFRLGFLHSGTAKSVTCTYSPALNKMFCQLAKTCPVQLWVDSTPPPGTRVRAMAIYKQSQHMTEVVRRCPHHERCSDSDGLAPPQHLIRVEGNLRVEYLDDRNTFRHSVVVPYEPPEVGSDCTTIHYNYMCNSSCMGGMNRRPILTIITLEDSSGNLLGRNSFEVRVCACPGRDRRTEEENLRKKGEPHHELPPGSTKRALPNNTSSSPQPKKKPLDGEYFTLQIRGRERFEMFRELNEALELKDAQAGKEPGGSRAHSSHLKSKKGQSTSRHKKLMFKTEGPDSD
Chain of Nuclear respiratory factor 1 (Homo sapiens) (Q16656 whole entry, looked up, the tested form may be a part): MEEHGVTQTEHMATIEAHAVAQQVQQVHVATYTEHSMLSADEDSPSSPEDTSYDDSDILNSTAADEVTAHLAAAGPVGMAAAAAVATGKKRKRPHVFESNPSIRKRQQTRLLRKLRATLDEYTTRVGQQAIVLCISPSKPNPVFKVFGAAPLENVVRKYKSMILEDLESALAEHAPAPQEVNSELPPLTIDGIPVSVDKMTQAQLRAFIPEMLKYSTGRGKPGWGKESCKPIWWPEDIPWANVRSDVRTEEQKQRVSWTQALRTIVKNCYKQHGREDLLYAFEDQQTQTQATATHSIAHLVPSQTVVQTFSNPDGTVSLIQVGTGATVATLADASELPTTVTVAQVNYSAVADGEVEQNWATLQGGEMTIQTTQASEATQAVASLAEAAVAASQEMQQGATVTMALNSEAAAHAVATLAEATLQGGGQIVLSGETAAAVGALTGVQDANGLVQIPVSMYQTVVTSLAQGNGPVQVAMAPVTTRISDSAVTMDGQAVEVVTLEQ
Chain of Nuclear receptor subfamily 1 group I member 2 (Homo sapiens) (O75469 whole entry, looked up, the tested form may be a part): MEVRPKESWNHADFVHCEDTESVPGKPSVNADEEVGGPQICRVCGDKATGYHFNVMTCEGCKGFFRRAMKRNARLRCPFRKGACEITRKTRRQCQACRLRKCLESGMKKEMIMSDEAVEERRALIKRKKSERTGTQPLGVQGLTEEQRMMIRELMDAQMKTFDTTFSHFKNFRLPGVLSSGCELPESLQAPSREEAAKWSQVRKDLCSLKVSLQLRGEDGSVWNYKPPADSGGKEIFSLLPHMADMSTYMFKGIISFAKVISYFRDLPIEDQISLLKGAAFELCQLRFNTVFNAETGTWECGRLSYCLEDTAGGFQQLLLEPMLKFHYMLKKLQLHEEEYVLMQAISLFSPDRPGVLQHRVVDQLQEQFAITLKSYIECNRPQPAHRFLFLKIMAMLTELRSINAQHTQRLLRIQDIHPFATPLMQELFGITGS
Chain of Transcriptional activator Myb (Homo sapiens) (P10242 whole entry, looked up): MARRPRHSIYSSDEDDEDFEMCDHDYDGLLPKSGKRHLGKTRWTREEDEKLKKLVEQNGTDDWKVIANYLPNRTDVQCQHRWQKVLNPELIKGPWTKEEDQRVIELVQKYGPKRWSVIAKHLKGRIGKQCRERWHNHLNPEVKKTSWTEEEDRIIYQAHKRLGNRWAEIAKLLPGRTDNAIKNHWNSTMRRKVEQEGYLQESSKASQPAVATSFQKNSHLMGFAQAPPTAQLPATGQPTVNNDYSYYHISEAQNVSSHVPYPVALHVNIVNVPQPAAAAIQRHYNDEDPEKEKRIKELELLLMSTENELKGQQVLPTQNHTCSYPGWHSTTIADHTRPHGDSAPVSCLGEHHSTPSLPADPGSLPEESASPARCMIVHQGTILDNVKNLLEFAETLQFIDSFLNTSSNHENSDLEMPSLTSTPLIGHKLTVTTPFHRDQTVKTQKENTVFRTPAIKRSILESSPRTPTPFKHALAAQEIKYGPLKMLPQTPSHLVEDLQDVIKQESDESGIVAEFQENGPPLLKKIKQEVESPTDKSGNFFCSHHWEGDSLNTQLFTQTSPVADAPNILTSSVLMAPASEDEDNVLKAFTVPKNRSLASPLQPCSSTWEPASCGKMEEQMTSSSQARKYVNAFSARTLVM
Chain of Hepatocyte nuclear factor 3-beta (Homo sapiens) (Q9Y261 whole entry, looked up): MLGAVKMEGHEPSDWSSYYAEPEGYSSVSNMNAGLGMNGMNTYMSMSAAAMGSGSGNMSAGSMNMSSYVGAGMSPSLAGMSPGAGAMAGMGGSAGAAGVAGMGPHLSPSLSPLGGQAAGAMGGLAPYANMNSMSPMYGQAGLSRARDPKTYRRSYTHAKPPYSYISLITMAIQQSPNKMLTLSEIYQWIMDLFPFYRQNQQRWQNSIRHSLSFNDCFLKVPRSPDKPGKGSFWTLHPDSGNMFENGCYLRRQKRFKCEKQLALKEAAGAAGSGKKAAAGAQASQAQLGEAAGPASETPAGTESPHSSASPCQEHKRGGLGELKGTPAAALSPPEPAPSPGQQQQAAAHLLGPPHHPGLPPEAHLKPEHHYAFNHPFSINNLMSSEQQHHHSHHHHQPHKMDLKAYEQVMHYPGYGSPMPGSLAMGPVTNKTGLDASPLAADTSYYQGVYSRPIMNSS
Chain of Heat shock factor protein 1 (Homo sapiens) (Q00613 whole entry, looked up): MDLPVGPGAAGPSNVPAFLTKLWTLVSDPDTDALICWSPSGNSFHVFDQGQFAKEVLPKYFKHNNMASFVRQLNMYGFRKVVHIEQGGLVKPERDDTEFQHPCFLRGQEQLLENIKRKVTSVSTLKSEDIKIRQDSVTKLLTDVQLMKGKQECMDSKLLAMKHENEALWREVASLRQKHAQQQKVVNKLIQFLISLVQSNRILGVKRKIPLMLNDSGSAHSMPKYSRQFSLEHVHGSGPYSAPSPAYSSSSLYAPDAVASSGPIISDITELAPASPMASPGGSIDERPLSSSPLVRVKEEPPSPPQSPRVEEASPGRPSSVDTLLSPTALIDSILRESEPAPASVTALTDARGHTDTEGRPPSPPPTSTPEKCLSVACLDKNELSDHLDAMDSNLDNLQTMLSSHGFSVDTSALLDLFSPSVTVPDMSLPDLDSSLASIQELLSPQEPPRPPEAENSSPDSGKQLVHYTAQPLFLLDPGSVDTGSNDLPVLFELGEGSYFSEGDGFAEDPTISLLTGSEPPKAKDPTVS
Chain of Signal transducer and activator of transcription 3 (Homo sapiens) (P40763 whole entry, looked up): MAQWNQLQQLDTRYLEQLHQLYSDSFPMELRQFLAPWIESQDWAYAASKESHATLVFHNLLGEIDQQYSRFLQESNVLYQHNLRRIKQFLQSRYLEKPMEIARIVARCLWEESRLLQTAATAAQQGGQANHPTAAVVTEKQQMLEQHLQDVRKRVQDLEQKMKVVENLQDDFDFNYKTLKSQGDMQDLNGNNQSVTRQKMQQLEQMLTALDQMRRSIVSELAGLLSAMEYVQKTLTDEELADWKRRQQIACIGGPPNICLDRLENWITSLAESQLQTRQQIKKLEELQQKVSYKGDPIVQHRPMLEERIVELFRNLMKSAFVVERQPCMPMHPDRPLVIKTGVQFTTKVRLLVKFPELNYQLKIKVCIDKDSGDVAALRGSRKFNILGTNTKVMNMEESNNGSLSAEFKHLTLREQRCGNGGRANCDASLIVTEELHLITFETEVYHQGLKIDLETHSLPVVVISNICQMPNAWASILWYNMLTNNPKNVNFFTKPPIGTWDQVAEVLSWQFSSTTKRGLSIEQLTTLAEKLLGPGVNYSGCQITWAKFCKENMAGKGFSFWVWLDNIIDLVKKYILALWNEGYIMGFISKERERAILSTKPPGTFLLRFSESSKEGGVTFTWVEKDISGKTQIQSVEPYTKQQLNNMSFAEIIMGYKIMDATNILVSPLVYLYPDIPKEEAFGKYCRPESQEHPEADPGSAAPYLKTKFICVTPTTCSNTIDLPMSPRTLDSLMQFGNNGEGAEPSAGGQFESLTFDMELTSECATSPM
Chain of Transcription factor Sp1 (Homo sapiens) (P08047 whole entry, looked up): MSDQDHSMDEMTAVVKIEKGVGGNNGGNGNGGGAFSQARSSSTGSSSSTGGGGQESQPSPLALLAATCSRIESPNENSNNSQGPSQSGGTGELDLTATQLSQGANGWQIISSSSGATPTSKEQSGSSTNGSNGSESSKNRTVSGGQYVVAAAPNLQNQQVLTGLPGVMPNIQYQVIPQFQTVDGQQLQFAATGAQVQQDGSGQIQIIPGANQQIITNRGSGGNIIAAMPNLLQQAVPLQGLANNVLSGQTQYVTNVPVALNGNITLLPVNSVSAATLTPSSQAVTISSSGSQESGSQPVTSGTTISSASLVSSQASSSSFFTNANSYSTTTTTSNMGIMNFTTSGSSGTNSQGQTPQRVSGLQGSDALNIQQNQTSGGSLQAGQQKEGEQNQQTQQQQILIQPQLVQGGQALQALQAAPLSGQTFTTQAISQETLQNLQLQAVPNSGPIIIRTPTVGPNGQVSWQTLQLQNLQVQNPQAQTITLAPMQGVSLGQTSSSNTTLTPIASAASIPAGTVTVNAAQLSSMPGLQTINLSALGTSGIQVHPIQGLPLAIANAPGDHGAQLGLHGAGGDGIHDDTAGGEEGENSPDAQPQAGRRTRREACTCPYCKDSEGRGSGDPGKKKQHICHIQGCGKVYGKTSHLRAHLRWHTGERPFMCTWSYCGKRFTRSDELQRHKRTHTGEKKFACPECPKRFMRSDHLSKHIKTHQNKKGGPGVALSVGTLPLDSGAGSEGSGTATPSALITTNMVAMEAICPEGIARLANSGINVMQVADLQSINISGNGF

Turning to `CC/C=C\CC1=C(C)CCC1=O`, the result in experiment [1], in [2], in experiment [3], in experiment [4], in experiment [5] and in [6] was inactive. Also, the result in experiment [7], in experiment [8], in experiment [9], in experiment [10], in experiment [11] and in [12] was inactive. The call in experiment [13], in experiment [14], in [15], in [17], in experiment [18] and in experiment [19] was inactive. For the same compound, the compound was classed as inactive in experiment [20]. Further, the concentration at half-maximal activity (AC50) in experiment [16] is 35.9 µM (active).

In the case of `CCCCn1cc[n+](C)c1`, the compound was called inactive in [1], in experiment [3], in experiment [4], in [5], in experiment [6] and in experiment [7]. For the same compound, the result in experiment [8], in [9], in [10], in experiment [12], in experiment [13] and in experiment [14] was inactive. For the same compound, the compound was classed as inactive in [15], in experiment [16], in experiment [17], in experiment [19] and in experiment [20].

Consider `CCCOCCC`, for which the compound was classed as inactive in [1], in experiment [2], in experiment [4], in [5], in experiment [6] and in experiment [7]. The compound was classed as inactive in experiment [8], in [9], in [10], in [11], in experiment [12] and in [13]. For the same compound, the call in [14], in [15], in [16], in [17], in experiment [18] and in experiment [19] was inactive. In [20], the result was inactive.

As to `Nc1nnc(-c2ccc([N+](=O)[O-])o2)o1`, the call in experiment [1], in [2], in [3], in experiment [4], in experiment [5] and in experiment [6] was inactive. Also, the compound was called inactive in [7], in experiment [8], in experiment [9], in experiment [10], in [11] and in experiment [12]. For the same compound, the call in experiment [13], in experiment [14], in experiment [17] and in experiment [18] was inactive. Moreover, the AC50 was 12 µM (active) in [15], 20.8 µM (active) in experiment [16] and 159 µM (active) in [20].
